Reference: PubChem BioAssay (NCATS)
Inconclusive results are not listed. Calls of active or inactive are those of the source. The call rests on the fitted dose curve; in most records, active means well fitted curve in either direction with a large enough effect (not every such curve was filed as active); inconclusive means small, poorly fitted or top-dose-only effect, or another doubt; inactive means flat fitted curve, though single readings scatter.

Assay: AP1 Signaling Pathway (AID 357);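 further: ME-180 reporter cells stimulated with EGF at its EC50 level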
Settings: ME-180 (cervical carcinoma) AP-1-bla reporter, EGF-induced, beta-lactamase ratio, 5 h; series mostly up to 17.2 µM
Text: NCGC Assay Overview: Activator protein-1 (AP-1), a transcription factor, plays an important role in tumor genesis by regulating genes involved in cell proliferation, differentiation, apoptosis, and angiogenesis. AP-1 activity is induced by a complex network of signaling pathways that involves extracellular signals, such as growth factors. The AP-1 protein complex formed from c-Fos and c-Jun binding to the AP-1 response element results in transcriptional activation of genes containing such elements within their promoter. Low molecular weight molecules have been discovered and developed to modulate various components of these signaling pathways, for example, MAP kinase inhibitors. However, many points of pathway modulation remain untested due to the lack of chemical probes making this signaling locus of general interest. Using a beta-lactamase reporter-gene under control of the AP-1 response element, a cell-based assay [CellSensor(TM) AP-1-bla ME-180 developed by Invitrogen Corp.] was used to measure EGF-induced signaling. Library compounds were measured for their ability to modulate positively or negatively the action of EC50 EGF on reporter gene activity. Compounds were screened in a titration series in 1536-well format. Positive and negative modulators were identified based on the AC50 values derived from the screening data.
NCGC Assay Protocol Summary: 2500 cells/5uL in Opti-MEM medium containing 0.5% dialyzed FBS, 0.1 mM NEAA, 1 mM sodium pyruvate and 10 mM HEPES was dispensed into 1536-well plates and cells were cultured at 37 degrees Celsius overnight. […] After centrifugation at 1000 rpm for 2 seconds the plates were incubated at 37 degrees Celsius for 5 hours. 1 uL of CCF4-dye mixture was added to each well. After incubated at room temperature for 2.5 hours the plates were measured on an EnVision plate reader at Excitation 405nm, Emission1=460nm and Emission 2=530nm. The %Activity was determined from the ratio of 460nm/530nm.

outcome, inactive:
COC(=O)Nc1nc2ccc(SC(C)C)cc2[nH]1
NS(=O)(=O)c1cc2c(cc1C(F)(F)F)N[C@H](Cc1ccccc1)NS2(=O)=O
CC[C@@H]1OC(=O)[C@H](C)[C@H](O[C@@H]2C[C@](C)(OC)[C@H](O)[C@H](C)O2)[C@H](C)[C@H](O[C@@H]2O[C@@H](C)C[C@@H](N(C)C)[C@@H]2O)[C@](C)(O)C[C@H](C)C(=O)[C@H](C)[C@H](O)[C@]1(C)O
CN1CCCN([C@@H](c2ccccc2)c2ccc(Cl)cc2)CC1
CO[C@@H]1C[C@H](O[C@H]2[C@@H](C)[C@H](O[C@@H]3O[C@@H](C)C[C@@H](N(C)C)[C@@H]3OC(C)=O)[C@H](C)C[C@]3(CO3)C(=O)[C@H](C)[C@H](OC(C)=O)[C@H](C)[C@H](C)OC(=O)[C@@H]2C)O[C@H](C)[C@@H]1OC(C)=O
CN(C/C=C\c1ccccc1)Cc1cccc2ccccc12
CC1(C)S[C@@H]2[C@H](NC(=O)COc3ccccc3)C(=O)N2[C@H]1C(=O)O (tested in a mixture with another compound)
CC[C@](C)(CN(C)C)OC(=O)c1ccccc1
CN(C)/N=N\c1nc[nH]c1C(N)=O
CC(C)n1c(/C=C\[C@@H](O)C[C@@H](O)CC(=O)O)c(-c2ccc(F)cc2)c2ccccc21
Cc1ccc(S(=O)(=O)NC(=O)NN2C[C@H]3CCC[C@@H]3C2)cc1
C1CCN2C[C@@H]3C[C@@H](CN4CCCC[C@H]34)[C@H]2C1
COC(=O)[C@@H]1[C@@H]2C[C@H]3c4[nH]c5cc(OC)ccc5c4CCN3C[C@@H]2C[C@H](OC(=O)c2cc(OC)c(OC)c(OC)c2)[C@H]1OC
C[N+]12CCC(CC1)[C@@H](OC(=O)C(O)(c1ccccc1)c1ccccc1)C2
Cc1c(O)c(=O)n(-c2ccccc2)n1C
CN1CCN([C@@H](c2ccccc2)c2ccc(Cl)cc2)CC1
c1ccc2c(c1)CCCc1cc(NCCN3CCOCC3)nnc1-2
NS(=O)(=O)c1cc2c(cc1Cl)N[C@@H](C(Cl)Cl)NS2(=O)=O
COc1ccccc1OC[C@H](O)CO
CC1(C)O[C@H]2C[C@@H]3[C@H]4CCC5=CC(=O)CC[C@@]5(C)[C@]4(F)[C@@H](O)C[C@@]3(C)[C@@]2(C(=O)CCl)O1
CC(C)NC[C@H]1CCc2cc(CO)c([N+](=O)[O-])cc2N1
Clc1ccc([C@H](Cn2ccnc2)OCc2c(Cl)cccc2Cl)c(Cl)c1
NC[C@@H]1O[C@H](O[C@H]2[C@H](O)[C@@H](O[C@H]3[C@H](O)[C@H](N)C[C@H](N)[C@H]3O[C@@H]3O[C@H](CO)[C@@H](O)[C@H](O)[C@@H]3N)O[C@H]2CO)[C@@H](N)[C@H](O)[C@@H]1O
C[C@@]12CC3CC(N)(C1)C[C@@](C)(C3)C2
CO[C@]1(NC(=O)Cc2cccs2)C(=O)N2C(C(=O)O)=C(COC(N)=O)CS[C@H]21
C=C1CC[C@H](O)C/C1=C/C=C1\CCC[C@]2(C)[C@H]1CC[C@H]2[C@@H](C)/C=C\[C@@H](C)C(C)C
COc1c2c(nc3ccccc13)O[C@H]([C@@](C)(O)CO)C2
C[C@@H]1C[C@H](OC(=O)c2ccccc2O)CC(C)(C)C1
CCN(CC)CCOC(=O)[C@@H](Cc1cccc2ccccc12)C[C@@H]1CCCO1
CC1(C)S[C@@H]2[C@H](NC(=O)[C@@H](N)c3ccc(O)cc3)C(=O)N2[C@H]1C(=O)O
C[C@@]12C=CC(=O)C=C1CC[C@H]1[C@H]3CC[C@](O)(C(=O)CO)[C@]3(C)CC(=O)[C@@H]12
CCCCC[C@H](O)/C=C\[C@H]1[C@H](C/C=C\CCCC(=O)O)[C@@H](O)C[C@H]1O (tested in a mixture with another compound)
CN(C)CCn1nnnc1SCC1=C(C(=O)O)N2C(=O)[C@@H](NC(=O)Cc3csc(N)n3)[C@@H]2SC1
CN[C@@H]1[C@H](O[C@H]2[C@@H](O[C@@H]3[C@@H](O)[C@@H](O)[C@@H](N=C(N)N)[C@@H](O)[C@@H]3N=C(N)N)O[C@@H](C)[C@]2(O)CO)O[C@H](CO)[C@@H](O)[C@@H]1O
C[C@H]1CS(=O)(=O)CCN1/N=C\c1ccc([N+](=O)[O-])o1
CC[N+]1(C)[C@@H]2CC[C@H]1CC(OC(=O)[C@H]1CC[C@@](C(=O)OC3C[C@H]4CC[C@@H](C3)[N+]4(C)CC)(c3ccccc3)c3ccccc31)C2 (stereo not given in full)
Clc1ccc([C@H](Cn2ccnc2)OCc2csc3c(Cl)cccc23)c(Cl)c1
CCCC[C@H](CC)CN1CN(C[C@@H](CC)CCCC)CC(C)(N)C1
CCN1CCC[C@@H](OC(=O)C(c2ccccc2)c2ccccc2)C1
CCN(CCCCOC(=O)c1ccc(OC)c(OC)c1)[C@@H](C)Cc1ccc(OC)cc1
